For orientation: residual activity means the signal under treatment as a percentage of the control signal.

Assay [1] addresses Tyrosine-protein kinase Fer (Homo sapiens) (UniProt P16591). Particulars: at 10 µM.
The target of assay [2] is Tyrosine-protein kinase Fes/Fps (Homo sapiens) (UniProt P07332). The settings on record: at 1 µM.
Assay [3] has the same target. Particulars: at 10 µM.
In assay [4] the target is Tyrosine-protein kinase Fgr (Homo sapiens) (UniProt P09769). The settings on record: at 1 µM.
Assay [5] shares this target. The settings on record: at 10 µM.
Assay [6] concerns the target Vascular endothelial growth factor receptor 1 (Homo sapiens) (UniProt P17948). The settings on record: at 1 µM.
Assay [7] has the same target. The settings on record: at 10 µM.
Assay [8] concerns the target Receptor-type tyrosine-protein kinase FLT3 (Homo sapiens) (UniProt P36888). The settings on record: at 1 µM.
Assay [9] has the same target. Particulars: at 10 µM.
The target of assay [10] is Vascular endothelial growth factor receptor 3 (Homo sapiens) (UniProt P35916). Particulars: at 1 µM.
Chain of Vascular endothelial growth factor receptor 3 (Homo sapiens) (P35916 whole entry): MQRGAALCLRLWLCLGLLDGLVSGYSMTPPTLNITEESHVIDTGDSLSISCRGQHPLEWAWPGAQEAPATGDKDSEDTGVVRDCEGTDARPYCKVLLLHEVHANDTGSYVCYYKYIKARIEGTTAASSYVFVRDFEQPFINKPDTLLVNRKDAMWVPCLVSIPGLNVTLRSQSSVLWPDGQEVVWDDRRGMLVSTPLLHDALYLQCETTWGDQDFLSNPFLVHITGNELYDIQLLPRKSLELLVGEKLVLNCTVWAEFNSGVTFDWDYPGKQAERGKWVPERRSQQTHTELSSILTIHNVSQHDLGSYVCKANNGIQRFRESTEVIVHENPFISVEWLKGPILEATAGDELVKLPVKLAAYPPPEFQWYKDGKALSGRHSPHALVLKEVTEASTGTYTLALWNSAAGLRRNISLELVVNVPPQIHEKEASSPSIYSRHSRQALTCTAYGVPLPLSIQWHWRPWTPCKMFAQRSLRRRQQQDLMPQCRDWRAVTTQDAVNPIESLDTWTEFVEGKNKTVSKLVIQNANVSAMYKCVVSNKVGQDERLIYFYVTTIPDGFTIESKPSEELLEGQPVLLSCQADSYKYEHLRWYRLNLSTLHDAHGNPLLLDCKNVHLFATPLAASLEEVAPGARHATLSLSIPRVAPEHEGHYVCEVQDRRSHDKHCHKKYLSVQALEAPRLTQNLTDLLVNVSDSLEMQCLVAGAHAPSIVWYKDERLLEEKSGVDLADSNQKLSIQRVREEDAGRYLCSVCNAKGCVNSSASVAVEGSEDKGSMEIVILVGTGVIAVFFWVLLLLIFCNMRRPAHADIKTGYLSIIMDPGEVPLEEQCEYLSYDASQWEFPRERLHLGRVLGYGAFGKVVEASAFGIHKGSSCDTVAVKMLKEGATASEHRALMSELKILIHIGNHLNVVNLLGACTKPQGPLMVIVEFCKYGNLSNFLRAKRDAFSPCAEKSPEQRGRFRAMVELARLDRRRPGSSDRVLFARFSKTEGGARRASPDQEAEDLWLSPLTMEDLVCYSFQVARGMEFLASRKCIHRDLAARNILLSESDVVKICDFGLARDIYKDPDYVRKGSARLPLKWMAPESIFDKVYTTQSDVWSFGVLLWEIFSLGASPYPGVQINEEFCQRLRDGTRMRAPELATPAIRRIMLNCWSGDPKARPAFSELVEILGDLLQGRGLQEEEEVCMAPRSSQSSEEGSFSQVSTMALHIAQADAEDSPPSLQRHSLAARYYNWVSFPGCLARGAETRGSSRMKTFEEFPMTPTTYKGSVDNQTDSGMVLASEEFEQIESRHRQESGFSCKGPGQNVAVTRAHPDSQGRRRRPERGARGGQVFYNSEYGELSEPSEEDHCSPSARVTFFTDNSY

Chain of Tyrosine-protein kinase Fgr (Homo sapiens) (P09769 2-529 limits assumed): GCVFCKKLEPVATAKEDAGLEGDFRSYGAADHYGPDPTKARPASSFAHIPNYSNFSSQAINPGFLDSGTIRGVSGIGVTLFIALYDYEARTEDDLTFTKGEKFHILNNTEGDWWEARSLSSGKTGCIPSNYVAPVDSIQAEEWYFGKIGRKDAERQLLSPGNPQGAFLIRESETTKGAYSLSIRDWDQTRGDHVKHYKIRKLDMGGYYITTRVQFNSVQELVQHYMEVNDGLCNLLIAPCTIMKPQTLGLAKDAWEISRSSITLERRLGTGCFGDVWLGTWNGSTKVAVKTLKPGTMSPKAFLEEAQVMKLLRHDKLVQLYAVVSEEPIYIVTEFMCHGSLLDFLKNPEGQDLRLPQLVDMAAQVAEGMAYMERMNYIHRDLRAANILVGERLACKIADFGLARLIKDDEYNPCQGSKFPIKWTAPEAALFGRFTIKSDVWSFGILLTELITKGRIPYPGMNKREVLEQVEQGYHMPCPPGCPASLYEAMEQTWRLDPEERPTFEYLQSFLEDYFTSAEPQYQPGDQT
Chain of Vascular endothelial growth factor receptor 1 (Homo sapiens) (P17948 whole entry): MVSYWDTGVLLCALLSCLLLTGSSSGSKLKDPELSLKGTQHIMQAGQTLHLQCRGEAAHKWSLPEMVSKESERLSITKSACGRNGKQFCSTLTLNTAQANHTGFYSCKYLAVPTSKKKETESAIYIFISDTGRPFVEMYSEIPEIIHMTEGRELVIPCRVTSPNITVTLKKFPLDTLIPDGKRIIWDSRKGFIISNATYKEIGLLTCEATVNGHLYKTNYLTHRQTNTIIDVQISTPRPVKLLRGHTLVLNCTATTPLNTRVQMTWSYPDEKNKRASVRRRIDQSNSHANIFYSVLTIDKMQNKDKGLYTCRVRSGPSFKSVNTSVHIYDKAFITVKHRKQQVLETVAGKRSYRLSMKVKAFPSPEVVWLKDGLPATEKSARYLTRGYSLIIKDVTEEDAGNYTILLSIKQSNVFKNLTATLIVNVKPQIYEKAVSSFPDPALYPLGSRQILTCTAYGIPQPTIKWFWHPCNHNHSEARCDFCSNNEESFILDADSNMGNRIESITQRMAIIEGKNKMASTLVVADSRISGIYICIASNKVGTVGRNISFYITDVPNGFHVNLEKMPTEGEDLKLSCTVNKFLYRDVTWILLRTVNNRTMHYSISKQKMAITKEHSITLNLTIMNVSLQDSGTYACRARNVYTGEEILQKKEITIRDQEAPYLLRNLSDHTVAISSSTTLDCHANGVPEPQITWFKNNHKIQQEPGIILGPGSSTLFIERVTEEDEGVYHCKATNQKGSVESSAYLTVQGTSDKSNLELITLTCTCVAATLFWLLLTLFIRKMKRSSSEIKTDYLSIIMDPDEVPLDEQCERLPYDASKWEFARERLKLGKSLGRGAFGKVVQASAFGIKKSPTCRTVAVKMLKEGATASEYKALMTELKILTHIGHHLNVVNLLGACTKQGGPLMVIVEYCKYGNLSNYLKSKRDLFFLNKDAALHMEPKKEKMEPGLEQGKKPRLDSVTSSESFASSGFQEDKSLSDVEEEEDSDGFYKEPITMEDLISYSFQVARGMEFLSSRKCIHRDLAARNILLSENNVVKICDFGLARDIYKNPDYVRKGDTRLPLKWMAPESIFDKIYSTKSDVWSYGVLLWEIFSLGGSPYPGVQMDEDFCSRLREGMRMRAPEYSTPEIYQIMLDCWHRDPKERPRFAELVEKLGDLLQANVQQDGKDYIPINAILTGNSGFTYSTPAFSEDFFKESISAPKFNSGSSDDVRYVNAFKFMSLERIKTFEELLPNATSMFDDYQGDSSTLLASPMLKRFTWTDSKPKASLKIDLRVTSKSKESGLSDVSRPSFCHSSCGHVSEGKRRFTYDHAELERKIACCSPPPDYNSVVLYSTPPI
Chain of Tyrosine-protein kinase Fes/Fps (Homo sapiens) (P07332 whole entry): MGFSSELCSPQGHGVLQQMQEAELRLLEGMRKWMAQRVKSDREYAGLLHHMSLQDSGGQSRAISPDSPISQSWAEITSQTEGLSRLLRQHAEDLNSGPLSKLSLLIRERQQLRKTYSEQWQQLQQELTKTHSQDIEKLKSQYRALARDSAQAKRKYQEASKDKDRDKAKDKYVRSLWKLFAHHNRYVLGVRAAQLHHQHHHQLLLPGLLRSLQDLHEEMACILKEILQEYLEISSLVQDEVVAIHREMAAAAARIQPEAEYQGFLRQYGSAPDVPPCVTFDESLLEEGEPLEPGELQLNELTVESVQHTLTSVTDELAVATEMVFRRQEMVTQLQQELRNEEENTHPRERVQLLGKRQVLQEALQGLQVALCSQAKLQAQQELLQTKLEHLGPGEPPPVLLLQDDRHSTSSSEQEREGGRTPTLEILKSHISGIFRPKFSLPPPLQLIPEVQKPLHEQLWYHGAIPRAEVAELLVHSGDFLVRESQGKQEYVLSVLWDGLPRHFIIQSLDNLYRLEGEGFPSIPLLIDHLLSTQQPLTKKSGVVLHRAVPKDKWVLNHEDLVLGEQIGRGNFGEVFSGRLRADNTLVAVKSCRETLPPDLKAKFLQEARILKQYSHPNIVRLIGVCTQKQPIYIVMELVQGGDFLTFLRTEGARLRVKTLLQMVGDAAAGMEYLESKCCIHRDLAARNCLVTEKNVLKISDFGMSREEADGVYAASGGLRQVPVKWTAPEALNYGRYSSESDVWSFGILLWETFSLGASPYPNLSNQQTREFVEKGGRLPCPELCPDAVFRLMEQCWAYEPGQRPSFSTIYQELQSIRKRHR
Chain of Tyrosine-protein kinase Fer (Homo sapiens) (P16591 whole entry, looked up): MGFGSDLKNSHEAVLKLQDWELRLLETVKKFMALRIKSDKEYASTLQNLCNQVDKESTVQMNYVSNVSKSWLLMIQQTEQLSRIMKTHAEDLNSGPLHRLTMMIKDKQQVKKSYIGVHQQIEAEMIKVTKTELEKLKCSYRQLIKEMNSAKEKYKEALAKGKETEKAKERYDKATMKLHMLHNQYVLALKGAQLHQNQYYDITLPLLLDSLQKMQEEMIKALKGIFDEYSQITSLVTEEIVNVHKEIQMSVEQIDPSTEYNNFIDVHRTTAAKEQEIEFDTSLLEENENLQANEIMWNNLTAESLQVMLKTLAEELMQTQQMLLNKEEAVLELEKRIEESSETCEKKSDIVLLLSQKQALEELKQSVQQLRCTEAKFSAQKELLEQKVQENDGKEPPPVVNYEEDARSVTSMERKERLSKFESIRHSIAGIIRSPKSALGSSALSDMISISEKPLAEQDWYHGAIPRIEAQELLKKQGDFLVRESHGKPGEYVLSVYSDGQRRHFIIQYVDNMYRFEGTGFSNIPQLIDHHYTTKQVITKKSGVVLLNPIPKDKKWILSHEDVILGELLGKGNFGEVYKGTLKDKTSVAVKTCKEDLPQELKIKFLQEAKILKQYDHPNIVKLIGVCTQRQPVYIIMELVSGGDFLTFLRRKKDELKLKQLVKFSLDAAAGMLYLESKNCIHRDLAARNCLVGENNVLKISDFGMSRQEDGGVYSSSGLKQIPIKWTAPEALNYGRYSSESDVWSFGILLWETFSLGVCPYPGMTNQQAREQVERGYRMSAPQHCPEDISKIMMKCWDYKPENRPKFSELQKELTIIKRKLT

Turning to `Nc1n[nH]c2nnc(-c3c(-c4ccccc4)nn4ccccc34)cc12`, the residual activity in assay [1] came out at 66%; in [2] it was 85%; in assay [3], 86%; in assay [4], 86%; in [5], 50%; in [6] it was 71%. Besides, the residual activity in assay [7] worked out at 23%; in assay [8], 72%; in assay [9] it was 22%; in assay [10], 76%.

Take `Cc1ccc(NC2=CC(=O)c3sc(C)nc3C2=O)cc1`: the residual activity in [1] stood at 96%; in [2] it was 97%; in assay [3], 104%; in [4], 90%; in assay [5], 109%; in assay [6], 96%. The residual activity came out at 91% in assay [7], 85% in assay [8], 81% in assay [9] and 95% in assay [10].

Turning to `COc1cc2ncc(-c3ccccc3)nc2cc1OC`, the residual activity stood at 99% in [1]; 126% in [2]; 87% in [3]; 95% in [6]; 67% in assay [7]; 57% in assay [8]. In addition, the results for the residual activity in assay [9] and in [10] were 16% and 71%, respectively.

With `COc1cc2ncnc(Nc3ccc(Oc4ccccc4)cc3)c2cc1OC`, the residual activity in assay [1] amounted to 76%; in assay [2] it was 102%; in [3] it was 90%; in assay [4], 7%; in assay [5], 2%; in assay [6], 18%. Moreover, the residual activity stood at 4% in assay [7], 39% in assay [8], 11% in [9] and 7% in assay [10].

Regarding `CN(C)CCCn1cc(C2=C(c3c[nH]c4ccccc34)C(=O)NC2=O)c2ccccc21`, the residual activity in assay [1] is 81%; in [2], 125%; in assay [3], 14%; in assay [5] it was 55%.

With `Cc1ccc(S(=O)(=O)/C=C/C#N)cc1`, the residual activity was determined as 99% in assay [1]; 97% in assay [2]; 108% in assay [3]; 108% in [4]; 105% in assay [5]; 96% in assay [6]. For the same compound, the residual activity in [7] was found to be 100%; in assay [9], 89%; in assay [10], 98%.

As to `c1ccc2c(-c3ccncc3)c[nH]c2c1`, the residual activity in assay [1] is 97%; in [2], 111%; in assay [3], 72%; in assay [5], 91%; in [6] it was 85%; in assay [7], 63%. Also, the residual activity in assay [8] was 107%; in assay [9], 78%; in [10] it was 91%.

In the case of `CC(C)n1cnc2/c(=N/c3cccc(Cl)c3)nc(NCCO)[nH]c21`, the residual activity in [1] stood at 47%; in assay [2] it was 58%; in assay [3] it was 12%; in assay [4] it was 48%; in assay [5], 12%; in assay [6], 68%. In addition, the residual activity in assay [7] was 30%; in assay [8], 20%; in assay [9] it was 1%; in [10] it was 42%.

As for `c1ccc(-c2n[nH]c3c2oc2ccccc23)cc1`, the residual activity in assay [5] worked out at 49%; in [6], 13%; in assay [7], 1%; in assay [8], 6%; in [9], 0%; in [10], 3%.

As to `CC#CC(=O)Nc1cc2c(Nc3ccc(F)c(Cl)c3)ncnc2cn1`, the residual activity in assay [1] was 94%; in [2] it was 118%; in assay [3] it was 81%; in assay [4], 105%; in [5], 95%; in assay [6], 94%. In addition, the residual activity in [7] amounted to 101%; in [8], 96%; in [9], 85%; in assay [10], 98%.

Consider `CC(=O)O/N=C1\C(=C2\C(=O)Nc3cc(Br)ccc32)Nc2ccccc21`, for which the residual activity was 92% in assay [1]; 107% in assay [2]; 97% in assay [3]; 10% in assay [4]; -1% in assay [5]; 24% in assay [6]. The residual activity is 1% in assay [7], 3% in assay [8], 0% in [9] and 2% in assay [10].

`O=C1Nc2ccc(Br)cc2/C1=C\c1cc2c([nH]1)CCCC2`: the residual activity in assay [2] came to 107%; in assay [3], 78%; in assay [5], 72%; in [6], 17%; in assay [7], 20%; in [8], 3%. Also, the residual activity in assay [9] and in assay [10] was 1% each time.

As to `COc1cc2ncnc(Nc3ccc(NC(=O)c4ccccc4)cc3)c2cc1OC`, the residual activity in assay [1] came out at 94%; in [3] it was 90%; in assay [4], 71%; in assay [5] it was 25%; in [6] it was 101%; in [7], 72%. Moreover, the residual activity amounted to 97% in assay [8], 92% in [9] and 76% in assay [10].

For `CCOc1cc2ncnc(Nc3cccc(Br)c3)c2cc1OCC`, the residual activity in assay [1] amounted to 85%; in assay [2], 112%; in assay [3] it was 80%; in [4] it was 54%; in [5] it was 10%; in assay [6] it was 54%. Also, the residual activity in [7] was determined as 6%; in assay [8], 101%; in assay [9] it was 40%; in [10], 36%.

Consider `O=[N+]([O-])c1ccc(-c2nc(-c3ccc(F)cc3)c(-c3ccncc3)[nH]2)cc1`, for which the residual activity in [2] was found to be 100%; in assay [3], 116%; in [4], 103%; in assay [5], 96%; in [6], 77%; in assay [7], 46%. In addition, the residual activity in [8] was 104%; in assay [9], 90%; in [10], 78%.

Regarding `COc1ccc(S(=O)(=O)N(CCO)c2ccccc2CN(C)C/C=C/c2ccc(Cl)cc2)cc1`, the residual activity was found to be 91% in assay [1]; 96% in assay [2]; 89% in assay [3]; 95% in assay [4]; 80% in assay [5]; 100% in assay [6]. Also, the residual activity was 92% in [7], 104% in [8], 62% in assay [9] and 90% in [10].

Take `COc1cccc(-c2cc(=O)c3ccccc3o2)c1N`: the residual activity in assay [1] was determined as 101%; in [2] it was 94%; in [3], 107%; in [4], 97%; in assay [5] it was 100%; in assay [6], 101%. Moreover, the residual activity came to 92% in assay [7], 87% in [8], 85% in assay [9] and 95% in assay [10].

In the case of `CO[C@H]1[C@@H](OC)C[C@H](C)[C@@H](OC)C2=CC(=O)C=C(NC(=O)/C(C)=C/C=C/[C@H](OC)[C@@H](OC(N)=O)/C(C)=C/[C@@H]1C)C2=O`, the residual activity worked out at 99% in [1]; 111% in [2]; 99% in assay [4]; 100% in assay [5]; 86% in [6]; 95% in [7]. Besides, the values for the residual activity in assay [8], in [9] and in [10] were 85%, 76% and 92%, respectively.

Regarding `CO[C@@H]1[C@H](N(C)C(=O)c2ccccc2)C[C@H]2O[C@]1(C)n1c3ccccc3c3c4c(c5c6ccccc6n2c5c31)C(=O)NC4`, the residual activity in [1] was 14%; in assay [2], 15%; in assay [3] it was 9%; in assay [4], 7%; in assay [5], 4%; in [6], 4%. In addition, the residual activity in [7] and in assay [10] was 1% throughout.
